Only a selection was taken, and the strongest signals are over-represented in it overall.
Key:
Assay in all cases: glycan array binding signal (z-score within array); higher = stronger binding
Details in all cases: glycan notation: IUPAC condensed, linker removed
[1] = molecular target: Fuc(a1-2)Gal(b1-3)[Fuc(a1-4)]GlcNAc
Procedure, shortened: (§1)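 The binding signal is a Z-score computed within each array. Data were drawn from 3228 arrays in the Consortium for Functional Glycomics database, restricted to those with a known protein sequence. Scores were averaged over arrays of the same protein sequence at different concentrations or buffers, and over linkers, and negative values can be taken as non-binding.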

Fuc(a1-2)Gal(b1-4)Glc = molecular target: Fuc(a1-2)Gal(b1-4)Glc
Procedure, shortened: as §1

[2] = molecular target: Fuc(a1-2)Gal6S(b1-4)GlcNAc
Procedure, shortened: as §1

[3] = molecular target: Fuc(a1-2)[Gal(a1-3)]Gal(b1-4)GlcNAc
Procedure, shortened: as §1

[4] = molecular target: Fuc(a1-2)[Gal(a1-3)]Gal(b1-4)GlcNAc(b1-2)Man(a1-3)[Fuc(a1-2)[Gal(a1-3)]Gal(b1-4)GlcNAc(b1-2)Man(a1-6)]Man(b1-4)GlcNAc(b1-4)GlcNAc
Procedure, shortened: as §1

[5] = molecular target: Fuc(a1-2)[Gal(a1-3)]Gal(b1-4)GlcNAc(b1-3)GalNAc
Procedure, shortened: as §1

[6] = molecular target: Fuc(a1-2)[Gal(a1-3)]Gal(b1-4)[Fuc(a1-3)]Glc
Procedure, shortened: as §1

[7] = molecular target: Fuc(a1-2)[GalNAc(a1-4)]Gal(b1-4)GlcNAc
Procedure, shortened: as §1

[8] = molecular target: Fuc(a1-3)[Gal(b1-4)]Glc6S
Procedure, shortened: as §1

[9] = molecular target: Gal(a1-3)Fuc(a1-2)Gal(b1-4)GlcNAc(b1-3)[Gal(a1-3)Fuc(a1-2)Gal(b1-4)GlcNAc(b1-6)]GalNAc
Procedure, shortened: as §1

Gal(a1-3)Gal(b1-4)GlcNAc = molecular target: Gal(a1-3)Gal(b1-4)GlcNAc
Procedure, shortened: as §1

[10] = molecular target: Gal(a1-4)Gal(b1-3)GlcNAc(b1-2)Man(a1-3)[Gal(a1-4)Gal(b1-3)GlcNAc(b1-2)Man(a1-6)]Man(b1-4)GlcNAc(b1-4)GlcNAc
Procedure, shortened: as §1

Gal(a1-4)GlcNAc = molecular target: Gal(a1-4)GlcNAc
Procedure, shortened: as §1

[11] = molecular target: Gal(b1-3)Gal(b1-4)GlcNAc(b1-2)Man(a1-3)[Gal(b1-3)Gal(b1-4)GlcNAc(b1-2)Man(a1-6)]Man(b1-4)GlcNAc(b1-4)GlcNAc
Procedure, shortened: as §1

Gal(b1-3)GlcNAc = molecular target: Gal(b1-3)GlcNAc
Procedure, shortened: as §1

[12] = molecular target: Gal(b1-3)GlcNAc(b1-2)Man(a1-3)[Gal(b1-3)GlcNAc(b1-2)Man(a1-6)]Man(b1-4)GlcNAc(b1-4)[Fuc(a1-6)]GlcNAc
Procedure, shortened: as §1

[13] = molecular target: Gal(b1-3)GlcNAc(b1-3)Gal(b1-4)GlcNAc
Procedure, shortened: as §1

[14] = molecular target: Gal(b1-3)[Fuc(a1-4)]GlcNAc(b1-2)Man(a1-3)[Gal(b1-3)[Fuc(a1-4)]GlcNAc(b1-2)Man(a1-6)]Man(b1-4)GlcNAc(b1-4)[Fuc(a1-6)]GlcNAc
Procedure, shortened: as §1

[15] = molecular target: Gal(b1-4)GlcNAc(b1-3)Gal(b1-4)Glc
Procedure, shortened: as §1

[16] = molecular target: Gal(b1-4)GlcNAc(b1-3)GalNAc
Procedure, shortened: as §1

[17] = molecular target: GalNAc(a1-3)Fuc(a1-2)Gal(b1-4)GlcNAc(b1-3)[GalNAc(a1-3)Fuc(a1-2)Gal(b1-4)GlcNAc(b1-6)]GalNAc
Procedure, shortened: as §1

GalNAc(b1-4)Gal(b1-4)Glc = molecular target: GalNAc(b1-4)Gal(b1-4)Glc
Procedure, shortened: as §1

GlcA(b1-3)Gal = molecular target: GlcA(b1-3)Gal
Procedure, shortened: as §1

GlcNAc(b1-3)Gal(b1-4)Glc = molecular target: GlcNAc(b1-3)Gal(b1-4)Glc
Procedure, shortened: as §1

Kdn(a2-3)Gal(b1-4)Glc = molecular target: Kdn(a2-3)Gal(b1-4)Glc
Procedure, shortened: as §1

Kdn(a2-6)Gal(b1-4)GlcNAc = molecular target: Kdn(a2-6)Gal(b1-4)GlcNAc
Procedure, shortened: as §1

[18] = molecular target: Neu5Ac(a2-3)Gal(b1-4)GlcNAc(b1-3)Gal(b1-4)[Fuc(a1-3)]GlcNAc
Procedure, shortened: as §1

[19] = molecular target: Neu5Ac(a2-3)[GalNAc(b1-4)]Gal(b1-4)GlcNAc(b1-3)GalNAc
Procedure, shortened: as §1

Neu5Ac(a2-6)GalNAc = molecular target: Neu5Ac(a2-6)GalNAc
Procedure, shortened: as §1

[20] = molecular target: Neu5Ac9Ac(a2-3)Gal(b1-4)GlcNAc
Procedure, shortened: as §1

B1: SCA (Schizophyllum commune) (protein)
chain: MGIDQGVYLITNAGSGTAATLKDGYVKGWERIKGKEQLNQLWFVKSVKTSASDPGYAAFNLATNKVLDLEKGLADRGTPILGWDYHEGDNQHWVIKKQADGKYYKIQSVKTQTFVDLNNGGKDNGTKIQGWVGSWDETNSHQRWVFNQFSATGSRIKSILDTHPKIHGKVIVEWPDRIYFTPDQYIFEAIWAKTGLADIKPRDPLFQSEAYEKVFKGWVVSRAQEIIKVDGFDILVGSLSLVEKSTQKIKVLDVSVRTSDDKSPDLSQIVFFDPESGRTLVDIPEGYEVNSVII
In the case of B1, the “glycan array binding signal (z-score)” value [1] is reported as -0.163, the “glycan array binding signal (z-score)” value (Fuc(a1-2)Gal(b1-4)Glc) is reported as -0.153 and the “glycan array binding signal (z-score)” value [2] is reported as -0.161. The “glycan array binding signal (z-score)” value [3] was 5.61, the “glycan array binding signal (z-score)” value [4] was 7.08 and the “glycan array binding signal (z-score)” value [5] was 2.52. The “glycan array binding signal (z-score)” value [6] was -0.163, the “glycan array binding signal (z-score)” value [7] was 0.703 and the “glycan array binding signal (z-score)” value [8] was -0.16. The “glycan array binding signal (z-score)” value [9] was 6.72, the “glycan array binding signal (z-score)” value (Gal(a1-3)Gal(b1-4)GlcNAc) was 8.25 and the “glycan array binding signal (z-score)” value [10] was 3.68. The “glycan array binding signal (z-score)” value (Gal(a1-4)GlcNAc) was -0.135, the “glycan array binding signal (z-score)” value [11] was 11.4 and the “glycan array binding signal (z-score)” value (Gal(b1-3)GlcNAc) was -0.162. For the same binder, the “glycan array binding signal (z-score)” value [12] was -0.159, the “glycan array binding signal (z-score)” value [13] was -0.158 and the “glycan array binding signal (z-score)” value [14] was -0.054. The “glycan array binding signal (z-score)” value [15] was -0.16, the “glycan array binding signal (z-score)” value [16] was -0.159 and the “glycan array binding signal (z-score)” value [17] was 0.835. The “glycan array binding signal (z-score)” value (GalNAc(b1-4)Gal(b1-4)Glc) was -0.162, the “glycan array binding signal (z-score)” value (GlcA(b1-3)Gal) was 8.44 and the “glycan array binding signal (z-score)” value (GlcNAc(b1-3)Gal(b1-4)Glc) was -0.158. The “glycan array binding signal (z-score)” value (Kdn(a2-3)Gal(b1-4)Glc) was -0.152, the “glycan array binding signal (z-score)” value (Kdn(a2-6)Gal(b1-4)GlcNAc) was -0.162 and the “glycan array binding signal (z-score)” value [18] was -0.164. For the same binder, the “glycan array binding signal (z-score)” value [19] was -0.161, the “glycan array binding signal (z-score)” value (Neu5Ac(a2-6)GalNAc) was -0.162 and the “glycan array binding signal (z-score)” value [20] was -0.16.
